The campaign covered roughly 5,500 compounds. About 2,000 (36%) were called active. About 18% were inconclusive and are not listed. Rule as the data show it: active = normalized growth mostly below about 0.91 (no sharp cut-off); inconclusive = no clear call, values can overlap the other calls; inactive = mostly above about 0.92. The list shows a part of the results.
Test: chemical genetic growth profiling, strain panel (AID 1159580);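 also: tested at 20 µM; growth read once vehicle control cultures reached saturation at 30 °C; 1 = growth at the plate median or of vehicle wells; lower values mean less growth of the strain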
Conditions: growth OD

Measured: normalized growth

FC(F)(F)c1cc(-c2noc(C3CCc4ccccc4O3)n2)cc(C(F)(F)F)c1 (centres undefined)
inactive: S. cerevisiae deletion strains, locus YAL013W, strain DEP1, hits give low values 0.999 | S. cerevisiae deletion strains, locus YBR229C, strain ROT2, hits give low values 1.02 | S. cerevisiae deletion strains, locus YCL061C, strain MRC1, hits give low values 0.988 | S. cerevisiae deletion strains, locus YDL101C, strain DUN1, hits give low values 0.995 | S. cerevisiae deletion strains, locus YDL134C, strain PPH21, hits give low values 1.03 | S. cerevisiae deletion strains, locus YDR150W, strain NUM1, hits give low values 0.942 | S. cerevisiae deletion strains, locus YEL061C, strain CIN8, hits give low values 1.01 | S. cerevisiae deletion strains, locus YGR078C, strain PAC10, hits give low values 0.988 | S. cerevisiae deletion strains, locus YGR229C, strain SMI1, hits give low values 1 | S. cerevisiae deletion strains, locus YHR030C, strain SLT2, hits give low values 1.05 | S. cerevisiae deletion strains, locus YHR087W, strain rtc3, hits give low values 0.994 | S. cerevisiae deletion strains, locus YJR043C, strain POL32, hits give low values 0.998 | S. cerevisiae deletion strains, locus YJR075W, strain HOC1, hits give low values 0.97 | S. cerevisiae deletion strains, locus YKL190W, strain CNB1, hits give low values 1.02 | S. cerevisiae deletion strains, locus YLR039C, strain RIC1, hits give low values 1.04 | S. cerevisiae deletion strains, locus YLR058C, strain SHM2 (second series), hits give low values 0.995 | S. cerevisiae deletion strains, locus YLR085C, strain ARP6, hits give low values 0.98 | S. cerevisiae deletion strains, locus YLR262C, strain YPT6, hits give low values 1.04 | S. cerevisiae deletion strains, locus YML094W, strain GIM5, hits give low values 0.982 | S. cerevisiae deletion strains, locus YMR219W, strain ESC1, hits give low values 1 | S. cerevisiae deletion strains, locus YMR263W, strain SAP30, hits give low values 0.993 | S. cerevisiae deletion strains, locus YNL153C, strain GIM3, hits give low values 0.998 | S. cerevisiae deletion strains, locus YNL298W, strain CLA4 (second series), hits give low values 1.01 | S. cerevisiae deletion strains, locus YNL322C, strain KRE1, hits give low values 0.985 | S. cerevisiae deletion strains, locus YNR030W, strain Alg12, hits give low values 0.996 | S. cerevisiae deletion strains, locus YPL055C, strain LGE1, hits give low values 0.96 | S. cerevisiae deletion strains, locus YPL241C, strain CIN2, hits give low values 0.985 | S. cerevisiae deletion strains, locus YPR135W, strain CTF4, hits give low values 1.11 | S. cerevisiae strains, strain wild type, hits give low values 1

From PubChem BioAssay AID1159580 (chemical genetic matrix, 2015)
